From the supplement of paper PMC6555819

Tests used:
Test in all cases: PBM binding z-score (relative to random genomic background probes); higher = stronger binding; sequences stand for … in GC…GCGATTGACAGCGTAGAATGAAGG
[1] = tested on: PPARg:RXRa DBDmut IVT, anti-RXR (DBD mutation: RXRa K156A/R161A, NR concentration 270 nM, RXRa partner concentration 90 nM)
Summary of the method: (§1)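 Probes were double-stranded and carried 34-nt variable regions with direct-repeat seeds, single-nucleotide variants, half-site ablations and random human genomic background sequences, printed on custom Agilent 4×180K protein-binding microarrays. Arrays were incubated 1 h with ligand-free nuclear receptor dimers in PBS pH 7.4, 2% milk, 0.02% Triton X-100, 1 mM DTT, 0.2 mg/mL BSA and 0.4 mg/ml salmon testes DNA. Antibodies against each partner (one per run) detected binding, and scanned fluorescence was regression-normalized. Binding z-scores use the random background probes as reference.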

[2] = tested on: PPARg:RXRa IVT, anti-PPARg (NR concentration 270 nM, RXRa partner concentration 90 nM)
Summary of the method: as §1

[3] = tested on: PPARg DBDmut:RXRa IVT, anti-PPARg (DBD mutation: PPARg1 K132A/R137A, NR concentration 270 nM, RXRa partner concentration 90 nM)
Summary of the method: as §1

[4] = tested on: PPARg DBDmut IVT, anti-PPARg (DBD mutation: PPARg1 K132A/R137A, NR concentration 270 nM)
Summary of the method: as §1

[5] = tested on: PPARg homodimer (NR concentration 180 nM)
Summary of the method: as §1

[6] = tested on: PXR:RXRa (NR concentration 270 nM, RXRa partner concentration 90 nM)
Summary of the method: as §1

[7] = tested on: PXR homodimer (NR concentration 270 nM)
Summary of the method: as §1

[8] = tested on: RARa:RXR (NR concentration 270 nM, RXRa partner concentration 90 nM)
Summary of the method: as §1

[9] = tested on: RARa homodimer (NR concentration 270 nM)
Summary of the method: as §1

[10] = tested on: RARb:RXRa (NR concentration 270 nM, RXRa partner concentration 90 nM)
Summary of the method: as §1

Sequence | PBM binding z-score [1] | PBM binding z-score [2] | PBM binding z-score [3] | PBM binding z-score [4] | PBM binding z-score [5] | PBM binding z-score [6] | PBM binding z-score [7] | PBM binding z-score [8] | PBM binding z-score [9] | PBM binding z-score [10]
GCGACTGGGGCAAAGCAGGTTTCCATAAGGTTGG | 4.2 | 3.02 | -0.184 | -0.615 | -0.0282 | -0.473 | -0.449 | -0.165 | -0.557 | 0.376
CCTTACGGGTCACTGACGGGTTATAGCATTTGGA | 2.64 | 3.56 | 0.267 | 0.298 | 3.14 | 3.66 | -0.038 | 4.82 | 0.976 | 4.04
ATCTCTAGGTAAACAAGTTCAGTGAATGCCGAAC | 2.47 | 2.16 | 1.52 | 1.13 | 1.19 | 1.47 | 2.08 | 0.521 | 1.04 | 1.05
TAGCCTAGGTCATGCGGGCCAGTTTAGTGTCGGC | 2.01 | 2.55 | -0.215 | -0.754 | 0.303 | 1.59 | -0.464 | 2.22 | -0.83 | 3.45
CAGCCTAGGTCAGGGCCTGTATAGGAGGAACGTT | 1.45 | 1.31 | -0.895 | -1.4 | 0.134 | 0.236 | -0.76 | 0.971 | -1.2 | 3.33
CTCGAAAGCTCGGTTGAGGTGAGTATACGGATAA | -0.672 | -0.193 | -0.22 | -0.607 | -0.84 | -0.305 | -0.679 | 0.034 | -0.648 | -0.166
ACTATTAGTTGAGATGAGGGCAACCGATAGGTTG | 0.105 | 0.33 | 1.25 | 0.632 | 0.972 | 1.35 | 0.727 | 0.676 | 1.33 | 1.22
ATCTGTAGGTAAAGATAGTTCAGTGAATGCAAAT | 1.63 | 1.5 | 0.849 | 0.832 | 0.977 | 1.03 | 0.786 | 0.946 | 0.896 | 0.675
CCTACTGGGCCACGAAAGGTCATGGATTCAGTGA | 5.9 | 6.03 | -0.103 | -0.148 | 3.03 | 5.15 | 0.707 | 5.48 | 1.81 | 4.27
ATCTCTAGGTAAAAGTTCAGCGAATCCCGAGGAT | 2.55 | 4.3 | 1.19 | 1.67 | 2.4 | 2.46 | 1.54 | 2.48 | 0.715 | 2.93
GCGGCTAGGTCAACTGATGGTCAGCTAAAGCTCG | 3.34 | 3.06 | -0.724 | -1.01 | 1.76 | 1.59 | -0.666 | 2.84 | -0.107 | 4.36
ACTAGCAGGACAAGGGTCACTCAAGATTAGTCCG | 0.93 | 3.2 | -0.0211 | -0.445 | 2.71 | 3.31 | 0.0433 | 4.23 | 0.605 | 3.47
GCTAGCAGGCCATTTGGGTCATTCAATGACGGGC | 2.06 | 2.04 | -1.48 | -1.11 | -0.184 | 0.822 | 0.976 | 0.854 | -0.862 | 1.28
TCTCGGAGGACACGAAGGTTAGAGCTTTCCAGAG | 0.921 | 0.171 | -0.626 | -1.17 | -0.693 | 0.0364 | -0.704 | 0.0543 | -1.13 | 1.88
GCAGATAGGTAATACAAGGTGAAAGTCCGATTGT | 0.315 | 0.869 | 0.607 | 0.154 | 0.298 | 0.645 | 0.172 | 0.91 | 0.423 | 0.412
ATCTCTAAGTAAAAGTTCAGTGAATCCCGAGGAT | -0.124 | 0.598 | 0.919 | 0.992 | 1.15 | 1.72 | 1.61 | 1.19 | 1.33 | 2.33
GCAGACAGGTGAAACGCAGGTAACTCGGGGTGGC | 0.722 | 0.559 | -0.371 | -1.17 | -0.333 | 0.0221 | -0.587 | 0.361 | -1.06 | 0.754
CGAATTAGGTCAAGGACAGTGAATCTCCGCACGC | 8.12 | 8.06 | 3.79 | 1.82 | 1.89 | 1.28 | 0.205 | 2.79 | 0.19 | 4.18
TAGCCTAGGTGAGATCGGGCCAGTATACGCTATA | 0.128 | 1.07 | -0.934 | -1.25 | -0.915 | -0.281 | -0.98 | 0.347 | -1.23 | -0.0511
CGAACTAGGTCATCCAGGATAGTGAATACATTGA | 7.97 | 8.31 | 1.76 | 1.58 | 1.43 | 1.54 | 0.608 | 2.18 | 1.13 | 3.78
ACTAACAGGCCAAGTTTGGGTCACTCAAACAAAG | 0.131 | 0.999 | -0.122 | 0.374 | 0.38 | 0.912 | -0.269 | 1.75 | -0.388 | 2.11
TCATATAGGTAAAGGTGATAGTCGAACGATATGA | 3.45 | 3.38 | 1.17 | 1.36 | 0.694 | 0.398 | 0.262 | 0.569 | 0.68 | 1.09
TTACCAAGGAGAAGGTCGTTGATCCCTCTGTAGA | -0.339 | -0.0762 | -0.116 | 0.61 | 0.455 | 1.03 | -0.292 | 1.34 | -0.134 | 0.537
CAAACTAGGTCACCCGAAGGTCAAAGTCCGCATG | 8.43 | 8.81 | 7.92 | 7.09 | 11.1 | 6.02 | 2.67 | 7.7 | 3.95 | 5.29
